In the supplement of paper PMC7156485:

Experiments:
Details in all cases: concentration: 10 µM; 24 h
HCC1569 [1] = assay: cell number relative to DMSO (% of DMSO); higher = more cells (less growth inhibition / toxicity)
Outline: (§1)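 Using 384-well plates with 800 cells per well in RPMI plus 10% FBS, HCC1569 and TDF cells were exposed to compounds at 10 µM, in triplicate, for 24 h at 37 °C. Imaging of six fields per well at ×10 followed H1.0 and DAPI staining. The reported quantity, H1.0 nuclear intensity or cell number, is a median of replicates given as percent of the plate control, and HCC1569 values were smoothed for positional effects.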

TDF [2] = assay: as above
Outline: as §1

TDF [3] = assay: H1.0 immunofluorescence intensity relative to DMSO (% of DMSO); higher = stronger H1.0 induction, active = 120 or more
Outline: as §1

HCC1569 [4] = assay: H1.0 immunofluorescence intensity relative to DMSO (% of DMSO); higher = stronger H1.0 induction, active = 140 or more
Outline: as §1
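Throughout, for H1.0 immunofluorescence intensity relative to DMSO: TDF is a line of transformed human dermal fibroblasts of mesenchymal origin.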
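Throughout, for cell number relative to DMSO: TDF denotes transformed human dermal fibroblasts of mesenchymal origin.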

| Structure (SMILES) | cell number (HCC1569 [1]) | cell number (TDF [2]) | H1.0 immunofluorescence intensity (TDF [3]) | H1.0 immunofluorescence intensity (HCC1569 [4]) |
| --- | --- | --- | --- | --- |
| C#CC(N)CCC(=O)O (stereo unspecified) [gamma-Acetylinic GABA] | 103 | 99.9 | 93.2 (inactive) | 84.4 (inactive) |
| O=C(Nc1c(Cl)cncc1Cl)c1ccc(OC(F)F)c(OCC2CC2)c1 | 99.9 | 92.1 | 95.6 (inactive) | 101 (inactive) |
| CCCCCC(O)CC=C1C(=O)C=CC1CC=CCCCC(=O)O (stereo unspecified) [D12-Prostaglandin J2] | 108 | 96.8 | 103 (inactive) | 106 (inactive) |
| CC(C)(N)c1ccc(-c2nc3ccccc3nc2-c2ccccc2)cc1 | 95.6 | 95.3 | 106 (inactive) | 103 (inactive) |
| COc1cc(C=CC(=O)CC(=O)C=Cc2ccc(O)c(OC)c2)ccc1O [Curcumin] | 71.3 | 62.7 | 106 (inactive) | 139 (inactive) |
| N#CC(=Cc1ccc(O)cc1)C(N)=C(C#N)C#N [Tyrphostin AG 112] | 101 | 109 | 95.7 (inactive) | 81 (inactive) |
| CNc1ncnc2c1ncn2C1OC(CO)C(O)C1O (stereo unspecified) [N6-Methyladenosine] | 95.6 | 106 | 93.9 (inactive) | 110 (inactive) |
| CC1(C)C=Cc2c(ccc3c2OC[C@@H](c2ccc(O)cc2O)C3)O1 | 99.4 | 93.1 | 101 (inactive) | 109 (inactive) |
| CCOC(=O)[C@H](Cc1ccc([N+](=O)[O-])cc1)NC(=O)c1ccccc1 [ethyl (2S)-2-(benzoylamino)-3-(4-nitrophenyl)propanoate] | 101 | 98.3 | 93.8 (inactive) | 95 (inactive) |
